{"source": "the supplement of paper PMC9262897", "about": "“Low-cost anti-mycobacterial drug discovery using engineered E. coli” (Nature Communications, 2022)", "note": "Where a name gives a salt, the structure may show the parent alone. ± gives the standard deviation of the averaged measurements.", "data": [{"tested_on": "E. coli TESEC Alr+ wild-type control", "experiment": "growth (OD600 after 10 h); higher = more growth (less inhibition)", "settings": "compound 0.1 mM; raw OD600 reference: median of DMSO wells 0.241, cell-free background 0.041", "protocol": "(§1)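 TESEC Mtb Alr E. coli, or the Alr+ wild-type control, in 384-well plates with Prestwick library compounds at 0.1 mM and 1% DMSO, across arabinose induction levels of 1E3 to 1E7 nM. Growth is read as OD600 after 10 h at 37 °C in triplicate biological replicates.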", "values": [{"smiles": "Cc1cn[nH]c1", "note": "[Fomepizole]", "growth": "0.242 ± 0.0098"}, {"smiles": "NC1CCN(c2nc3c(cc2F)c(=O)c(C(=O)O)cn3-c2ccc(F)cc2F)C1", "note": "(configuration not stated) [Tosufloxacin hydrochloride]", "growth": "0.0572 ± 0.0069"}, {"smiles": "CN(C)CCN1C(=O)c2ccccc2N(C)c2ccccc21", "note": "[Dibenzepine hydrochloride]", "growth": "0.234 ± 0.0039"}, {"smiles": "Nc1nc(NC2CC2)c2ncn([C@H]3C=C[C@@H](CO)C3)c2n1", "note": "[Abacavir Sulfate]", "growth": "0.238 ± 0.018"}, {"smiles": "O=C(NCCN1CCOCC1)c1ccc(Cl)cc1", "note": "[Moclobemide]", "growth": "0.233 ± 0.0068"}, {"smiles": "CC(C)C[C@H](NC(=O)[C@@H](O)[C@H](N)Cc1ccccc1)C(=O)O", "note": "[Ubenimex]", "growth": "0.24 ± 0.011"}, {"smiles": "CC(C(=O)O)c1ccc(-c2ccccc2)c(F)c1", "note": "(configuration not stated) [Flurbiprofen]", "growth": "0.188 ± 0.0069"}]}, {"tested_on": "E. coli TESEC Mtb Alr", "experiment": "growth (OD600 after 10 h); higher = more growth (less inhibition)", "settings": "arabinose 1000 nM; compound 0.1 mM; raw OD600 reference: median of DMSO wells 0.294, cell-free background 0.041", "protocol": "as §1", "values": [{"smiles": "CC1(C)O[C@@H]2C[C@H]3[C@@H]4C[C@H](F)C5=CC(=O)C=C[C@]5(C)[C@@]4(F)[C@@H](O)C[C@]3(C)[C@]2(C(=O)CO)O1", "note": "[Fluocinolone acetonide]", "growth": "0.262 ± 0.01"}, {"smiles": "O=C1CC[C@@H](C(=O)N2CSC[C@H]2C(=O)O)N1", "note": "[Pidotimod]", "growth": "0.29 ± 0.003"}, {"smiles": "Cc1cc(NS(=O)(=O)c2ccc(N)cc2)no1", "note": "[Sulfamethoxazole]", "growth": "0.271 ± 0.017"}, {"smiles": "CN(Cc1cnc2nc(N)nc(N)c2n1)c1ccc(C(=O)N[C@@H](CCC(=O)O)C(=O)O)cc1", "note": "(racemic) [Amethopterin (R,S)]", "growth": "0.273 ± 0.0079"}, {"smiles": "CN(C)CCCN1c2ccccc2CCc2ccc(Cl)cc21", "note": "[Clomipramine hydrochloride]", "growth": "0.03983 ± 0.00015"}, {"smiles": "CN1CCN2c3ccccc3Cc3ccccc3C2C1", "note": "(configuration not stated) [Mianserine hydrochloride]", "growth": "0.198 ± 0.013"}, {"smiles": "CCCN(CCC)C(=O)C(CCC(=O)O)NC(=O)c1ccccc1", "note": "(configuration not stated) [Proglumide]", "growth": "0.282 ± 0.036"}, {"smiles": "CCCCOc1ccc(CC(=O)NO)cc1", "note": "[Bufexamac]", "growth": "0.247 ± 0.014"}, {"smiles": "CC(C)CC(=O)N[C@H](C(=O)N[C@H](C(=O)N[C@@H](CC(C)C)[C@@H](O)CC(=O)N[C@@H](C)C(=O)N[C@@H](CC(C)C)[C@@H](O)CC(=O)O)C(C)C)C(C)C", "note": "[Pepstatin A]", "growth": "0.307 ± 0.0049"}, {"smiles": "CO[C@@]1(NC(=O)C2SC(=C(C(N)=O)C(=O)O)S2)C(=O)N2C(C(=O)O)=C(CSc3nnnn3C)CS[C@@H]21", "note": "(some centres not stated) [Cefotetan]", "growth": "0.0383 ± 0.0011"}, {"smiles": "CC[N+](CC)(CC)CCC(O)(c1ccccc1)C1CCCCC1", "note": "(configuration not stated) [Tridihexethyl chloride]", "growth": "0.298 ± 0.015"}, {"smiles": "O=C1c2ccccc2C(=O)C1c1ccccc1", "note": "[Phenindione]", "growth": "0.298 ± 0.0061"}, {"smiles": "CC(C)NC(=N)NC(=N)Nc1ccc(Cl)cc1", "note": "[Proguanil hydrochloride]", "growth": "0.261 ± 0.006"}, {"smiles": "Cc1[nH]cnc1CN1CCc2c(c3ccccc3n2C)C1=O", "note": "[Alosetron hydrochloride]", "growth": "0.26 ± 0.0044"}, {"smiles": "O=c1cc(-c2ccc(O)c(O)c2)oc2cc(O)cc(O)c12", "note": "[Luteolin]", "growth": "0.0562 ± 0.0013"}, {"smiles": "O=C1OC(CN2CCOCC2)CN1/N=C/c1ccc([N+](=O)[O-])o1", "note": "(configuration not stated) [Furaltadone hydrochloride]", "growth": "0.0421 ± 0.002"}, {"smiles": "O=C(c1ccc(OCCN2CCCCC2)cc1)c1c(-c2ccc(O)cc2)sc2cc(O)ccc12", "note": "[Raloxifene hydrochloride]", "growth": "0.0454 ± 0.0038"}, {"smiles": "CNS(=O)(=O)Cc1ccc2[nH]cc(CCN(C)C)c2c1", "note": "[Sumatriptan succinate]", "growth": "0.298 ± 0.019"}, {"smiles": "Cc1ccc(C)c(OCCCC(C)(C)C(=O)O)c1", "note": "[Gemfibrozil]", "growth": "0.258 ± 0.0058"}, {"smiles": "O=C(NCC(O)CO)c1c(I)c(C(=O)NCC(O)CO)c(I)c(N(CCO)C(=O)CO)c1I", "note": "(configuration not stated) [Ioversol]", "growth": "0.308 ± 0.017"}, {"smiles": "CN(C)CCOC(c1ccc(Cl)cc1)c1ccccn1", "note": "(configuration not stated) [Carbinoxamine maleate salt]", "growth": "0.297 ± 0.017"}, {"smiles": "C=CCSCC1Nc2cc(Cl)c(S(N)(=O)=O)cc2S(=O)(=O)N1", "note": "(configuration not stated) [Althiazide]", "growth": "0.301 ± 0.019"}, {"smiles": "CC(=O)OCC(=O)[C@@]1(O)[C@H](C)C[C@H]2[C@@H]3CCC4=CC(=O)C=C[C@]4(C)[C@@]3(F)[C@@H](O)C[C@@]21C", "note": "[Dexamethasone acetate]", "growth": "0.239 ± 0.041"}, {"smiles": "CC(C)(C)NCC(O)c1ccc(O)c(CO)c1", "note": "(configuration not stated) [Salbutamol]", "growth": "0.285 ± 0.015"}, {"smiles": "CC(C)NCC(O)c1cc(O)cc(O)c1", "note": "(configuration not stated) [Metaproterenol sulfate, orciprenaline sulfate]", "growth": "0.291 ± 0.0065"}, {"smiles": "CN(CCOc1ccc(NS(C)(=O)=O)cc1)CCc1ccc(NS(C)(=O)=O)cc1", "note": "[Dofetilide]", "growth": "0.28 ± 0.0052"}, {"smiles": "N=c1nc(N2CCCCC2)cc(N)n1O", "note": "[Minoxidil]", "growth": "0.28 ± 0.0067"}, {"smiles": "Clc1ccccc1C(c1ccccc1)(c1ccccc1)n1ccnc1", "note": "[Clotrimazole]", "growth": "0.04147 ± 0.00015"}, {"smiles": "CC(=O)Oc1ccccc1C(=O)Nc1ncc([N+](=O)[O-])s1", "note": "[Nitazoxanide]", "growth": "0.0462 ± 0.0042"}, {"smiles": "CCOc1ccccc1OC(c1ccccc1)C1CNCCO1", "note": "(configuration not stated) [Reboxetine mesylate]", "growth": "0.265 ± 0.023"}, {"smiles": "NC(=O)c1cc[n+](CC2=C(C(=O)[O-])N3C(=O)[C@@H](NC(=O)[C@@H](c4ccccc4)S(=O)(=O)O)[C@H]3SC2)cc1", "note": "[Cefsulodin sodium salt]", "growth": "0.309 ± 0.014"}, {"smiles": "CC(C)(C)NC(=O)[C@@H]1C[C@@H]2CCCC[C@@H]2CN1C[C@@H](O)[C@H](Cc1ccccc1)NC(=O)[C@H](CC(N)=O)NC(=O)c1ccc2ccccc2n1", "note": "[Saquinavir mesylate]", "growth": "0.0535 ± 0.0019"}, {"smiles": "CCCCOC(=O)c1ccc(O)cc1", "note": "[Butylparaben]", "growth": "0.148 ± 0.0023"}, {"smiles": "Cc1cn[nH]c1", "note": "[Fomepizole]", "growth": "0.2912 ± 0.0021"}, {"smiles": "NC1CCN(c2nc3c(cc2F)c(=O)c(C(=O)O)cn3-c2ccc(F)cc2F)C1", "note": "(configuration not stated) [Tosufloxacin hydrochloride]", "growth": "0.048 ± 0.0026"}, {"smiles": "CN(C)CCN1C(=O)c2ccccc2N(C)c2ccccc21", "note": "[Dibenzepine hydrochloride]", "growth": "0.312 ± 0.018"}, {"smiles": "Nc1nc(NC2CC2)c2ncn([C@H]3C=C[C@@H](CO)C3)c2n1", "note": "[Abacavir Sulfate]", "growth": "0.295 ± 0.024"}, {"smiles": "O=C(NCCN1CCOCC1)c1ccc(Cl)cc1", "note": "[Moclobemide]", "growth": "0.287 ± 0.0083"}, {"smiles": "CC(C)C[C@H](NC(=O)[C@@H](O)[C@H](N)Cc1ccccc1)C(=O)O", "note": "[Ubenimex]", "growth": "0.28 ± 0.0072"}, {"smiles": "CC(C(=O)O)c1ccc(-c2ccccc2)c(F)c1", "note": "(configuration not stated) [Flurbiprofen]", "growth": "0.239 ± 0.014"}]}]}
